{
  "source": "PubChem BioAssay AID1159580",
  "about": "(chemical genetic matrix, 2015)",
  "test": "chemical genetic growth profiling, strain panel (AID 1159580);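 also: tested at 20 µM; growth read once vehicle control cultures reached saturation at 30 °C; 1 = growth at the plate median or of vehicle wells; lower values mean less growth of the strain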",
  "details": "S. cerevisiae deletion strains, growth OD",
  "note": "Several values for one entry are separate records, joined by “and”; a condition that tells them apart may be missing. Equal entries are not always repeated. Hit rate of the full screen: of about 5,500 compounds, about 2,000 (36%) were called active. Another 18% or so got no clear call; they are omitted. Rule as the data show it: active = normalized growth mostly below about 0.91 (no sharp cut-off); inconclusive = no clear call, values can overlap the other calls; inactive = mostly above about 0.92. The list shows a part of the results.",
  "data": [
    {"smiles": "CC1(C)C=Cc2cc3ccc(=O)oc3cc2O1", "values": [
      {"measurement": "normalized growth", "setting": "locus YAL013W, strain DEP1, stronger effect = lower value", "result": "0.986 (inactive)"},
      {"measurement": "normalized growth", "setting": "locus YAL021C, strain ccr4, stronger effect = lower value", "result": "0.987 (inactive)"},
      {"measurement": "normalized growth", "setting": "locus YAL026C, strain drs2, stronger effect = lower value", "result": "0.963 (inactive)"},
      {"measurement": "normalized growth", "setting": "locus YAL030W, strain snc1, stronger effect = lower value", "result": "0.934 (inactive)"},
      {"measurement": "normalized growth", "setting": "locus YBL061C, strain skt5, stronger effect = lower value", "result": "0.972 (inactive)"},
      {"measurement": "normalized growth", "setting": "locus YBR009C, strain hhf1, stronger effect = lower value", "result": "0.875 (active)"},
      {"measurement": "normalized growth", "setting": "locus YBR021W, strain FUR4, stronger effect = lower value", "result": "0.95 (inactive)"},
      {"measurement": "normalized growth", "setting": "locus YBR023C, strain chs3, stronger effect = lower value", "result": "0.912 (active)"},
      {"measurement": "normalized growth", "setting": "locus YBR171W, strain sec66, stronger effect = lower value", "result": "0.945 (inactive)"},
      {"measurement": "normalized growth", "setting": "locus YBR229C, strain ROT2, stronger effect = lower value", "result": "0.995 (inactive)"},
      {"measurement": "normalized growth", "setting": "locus YBR231C, strain swc5, stronger effect = lower value", "result": "0.958 (inactive)"},
      {"measurement": "normalized growth", "setting": "locus YBR279W, strain paf1, stronger effect = lower value", "result": "0.973 (inactive)"},
      {"measurement": "normalized growth", "setting": "locus YCL011C, strain gbp2, stronger effect = lower value", "result": "0.865 (active)"},
      {"measurement": "normalized growth", "setting": "locus YCL016C, strain dcc1, stronger effect = lower value", "result": "0.891 (active)"},
      {"measurement": "normalized growth", "setting": "locus YCL029C, strain bik1, stronger effect = lower value", "result": "0.967 (inactive)"},
      {"measurement": "normalized growth", "setting": "locus YCL069W, strain vba3, stronger effect = lower value", "result": "0.915 (active)"},
      {"measurement": "normalized growth", "setting": "locus YCR088W, strain abp1, stronger effect = lower value", "result": "0.927 (inactive)"},
      {"measurement": "normalized growth", "setting": "locus YDL005C, strain med2, stronger effect = lower value", "result": "0.96 (inactive)"},
      {"measurement": "normalized growth", "setting": "locus YDL035C, strain GPR1, stronger effect = lower value", "result": "0.984 (inactive)"},
      {"measurement": "normalized growth", "setting": "locus YDL040C, strain nat1, stronger effect = lower value", "result": "0.962 (inactive)"},
      {"measurement": "normalized growth", "setting": "locus YDL074C, strain BRE1, stronger effect = lower value", "result": "0.919 (inactive)"},
      {"measurement": "normalized growth", "setting": "locus YDL101C, strain DUN1, stronger effect = lower value", "result": "0.987 (inactive)"},
      {"measurement": "normalized growth", "setting": "locus YDL134C, strain PPH21, stronger effect = lower value", "result": "0.947 (inactive)"},
      {"measurement": "normalized growth", "setting": "locus YDL185W, strain tfp1, stronger effect = lower value", "result": "0.975 (inactive)"},
      {"measurement": "normalized growth", "setting": "locus YDL192W, strain arf1, stronger effect = lower value", "result": "0.958 (inactive)"},
      {"measurement": "normalized growth", "setting": "locus YDR001C, strain nth1, stronger effect = lower value", "result": "0.906 (active)"},
      {"measurement": "normalized growth", "setting": "locus YDR069C, strain doa4, stronger effect = lower value", "result": "0.958 (inactive)"},
      {"measurement": "normalized growth", "setting": "locus YDR101C, strain arx1, stronger effect = lower value", "result": "0.93 (inactive)"},
      {"measurement": "normalized growth", "setting": "locus YDR137W, strain rgp1, stronger effect = lower value", "result": "0.849 (inactive)"},
      {"measurement": "normalized growth", "setting": "locus YDR159W, strain sac3, stronger effect = lower value", "result": "0.959 (inactive)"},
      {"measurement": "normalized growth", "setting": "locus YDR162C, strain NBP2, stronger effect = lower value", "result": "0.976 (inactive)"},
      {"measurement": "normalized growth", "setting": "locus YDR195W, strain ref2", "result": "1.07 (inactive)"},
      {"measurement": "normalized growth", "setting": "locus YDR297W, strain sur2, stronger effect = lower value", "result": "0.965 (inactive)"},
      {"measurement": "normalized growth", "setting": "locus YDR318W, strain mcm21, stronger effect = lower value", "result": "0.935 (inactive)"},
      {"measurement": "normalized growth", "setting": "locus YDR334W, strain swr1, stronger effect = lower value", "result": "0.943 (inactive)"},
      {"measurement": "normalized growth", "setting": "locus YDR335W, strain msn5, stronger effect = lower value", "result": "0.919 (inactive)"},
      {"measurement": "normalized growth", "setting": "locus YDR388W, stronger effect = lower value", "result": "0.971 (inactive)"},
      {"measurement": "normalized growth", "setting": "locus YDR392W, strain spt3, stronger effect = lower value", "result": "0.58 (active)"},
      {"measurement": "normalized growth", "setting": "locus YDR502C, strain sam2, stronger effect = lower value", "result": "0.914 (active)"},
      {"measurement": "normalized growth", "setting": "locus YEL003W, strain gim4, stronger effect = lower value", "result": "0.951 (inactive)"},
      {"measurement": "normalized growth", "setting": "locus YEL037C, strain rad23, stronger effect = lower value", "result": "0.95 (inactive)"},
      {"measurement": "normalized growth", "setting": "locus YEL061C, strain CIN8 (second series), stronger effect = lower value", "result": "0.931 (inactive)"},
      {"measurement": "normalized growth", "setting": "locus YEL061C, strain CIN8, stronger effect = lower value", "result": "0.993 (inactive)"},
      {"measurement": "normalized growth", "setting": "locus YER015W, strain faa2, stronger effect = lower value", "result": "0.919 (active)"},
      {"measurement": "normalized growth", "setting": "locus YER016W, strain bim1, stronger effect = lower value", "result": "0.965 (inactive)"},
      {"measurement": "normalized growth", "setting": "locus YER110C, stronger effect = lower value", "result": "0.96 (inactive)"},
      {"measurement": "normalized growth", "setting": "locus YER111C, strain swi4, stronger effect = lower value", "result": "0.958 (inactive)"},
      {"measurement": "normalized growth", "setting": "locus YER155C, strain BEM2 (second series), stronger effect = lower value", "result": "0.565 (active)"},
      {"measurement": "normalized growth", "setting": "locus YER155C, strain BEM2, stronger effect = lower value", "result": "0.973 (inactive)"},
      {"measurement": "normalized growth", "setting": "locus YER167W, strain BCK2, stronger effect = lower value", "result": "0.952 (inactive)"},
      {"measurement": "normalized growth", "setting": "locus YFR010W, strain ubp6, stronger effect = lower value", "result": "0.951 (inactive)"},
      {"measurement": "normalized growth", "setting": "locus YGL078C, strain dbp3, stronger effect = lower value", "result": "0.968 (inactive)"},
      {"measurement": "normalized growth", "setting": "locus YGL086W, strain mad1, stronger effect = lower value", "result": "0.916 (active)"},
      {"measurement": "normalized growth", "setting": "locus YGL167C, strain pmr1, stronger effect = lower value", "result": "0.953 (inactive)"},
      {"measurement": "normalized growth", "setting": "locus YGL173C, strain kem1, stronger effect = lower value", "result": "0.949 (inactive)"},
      {"measurement": "normalized growth", "setting": "locus YGL227W, strain vid30, stronger effect = lower value", "result": "0.934 (inactive)"},
      {"measurement": "normalized growth", "setting": "locus YGL240W, strain doc1, stronger effect = lower value", "result": "0.863 (active)"},
      {"measurement": "normalized growth", "setting": "locus YGL248W, strain PDE1, stronger effect = lower value", "result": "0.941 (inactive)"},
      {"measurement": "normalized growth", "setting": "locus YGL253W, strain hxk2, stronger effect = lower value", "result": "0.971 (inactive)"},
      {"measurement": "normalized growth", "setting": "locus YGR078C, strain PAC10, stronger effect = lower value", "result": "0.944 (inactive)"},
      {"measurement": "normalized growth", "setting": "locus YGR135W, strain pre9, stronger effect = lower value", "result": "0.907 (inactive)"},
      {"measurement": "normalized growth", "setting": "locus YGR252W, strain gcn5, stronger effect = lower value", "result": "0.818 (inactive)"},
      {"measurement": "normalized growth", "setting": "locus YHR013C, strain ard1, stronger effect = lower value", "result": "0.865 (inactive)"},
      {"measurement": "normalized growth", "setting": "locus YHR027C, strain rpn1, stronger effect = lower value", "result": "0.953 (inactive)"},
      {"measurement": "normalized growth", "setting": "locus YHR030C, strain SLT2, stronger effect = lower value", "result": "0.984 (inactive) and 0.846 (active)"},
      {"measurement": "normalized growth", "setting": "locus YHR079C, strain IRE1 (second series), stronger effect = lower value", "result": "0.962 (inactive)"},
      {"measurement": "normalized growth", "setting": "locus YHR079C, strain IRE1, stronger effect = lower value", "result": "0.818 (active)"},
      {"measurement": "normalized growth", "setting": "locus YHR094C, strain hxt1, stronger effect = lower value", "result": "0.964 (inactive)"},
      {"measurement": "normalized growth", "setting": "locus YHR129C, strain ARP1, stronger effect = lower value", "result": "0.978 (inactive)"},
      {"measurement": "normalized growth", "setting": "locus YHR142W, strain chs7, stronger effect = lower value", "result": "0.834 (active)"},
      {"measurement": "normalized growth", "setting": "locus YHR200W, strain rpn10, stronger effect = lower value", "result": "0.954 (inactive)"},
      {"measurement": "normalized growth", "setting": "locus YIL066C, strain RNR3, stronger effect = lower value", "result": "0.993 (inactive)"},
      {"measurement": "normalized growth", "setting": "locus YIL073C, strain SPO22, stronger effect = lower value", "result": "0.908 (inactive)"},
      {"measurement": "normalized growth", "setting": "locus YIL125W, strain kgd1, stronger effect = lower value", "result": "0.935 (inactive)"},
      {"measurement": "normalized growth", "setting": "locus YIR030C, strain dcg1, stronger effect = lower value", "result": "0.962 (inactive)"},
      {"measurement": "normalized growth", "setting": "locus YJL092W, strain hpr5, stronger effect = lower value", "result": "0.921 (inactive)"},
      {"measurement": "normalized growth", "setting": "locus YJL095W, strain BCK1 (second series), stronger effect = lower value", "result": "0.96 (inactive)"},
      {"measurement": "normalized growth", "setting": "locus YJL095W, strain BCK1, stronger effect = lower value", "result": "0.901 (inactive) and 0.867 (active)"},
      {"measurement": "normalized growth", "setting": "locus YJL115W, strain asf1, stronger effect = lower value", "result": "0.921 (inactive)"},
      {"measurement": "normalized growth", "setting": "locus YJL129C, strain trk1, stronger effect = lower value", "result": "0.778 (active)"},
      {"measurement": "normalized growth", "setting": "locus YJL134W, strain LCB3, stronger effect = lower value", "result": "0.991 (inactive)"},
      {"measurement": "normalized growth", "setting": "locus YJL154C, strain vps35, stronger effect = lower value", "result": "0.933 (inactive)"},
      {"measurement": "normalized growth", "setting": "locus YJL164C, strain tpk1, stronger effect = lower value", "result": "0.9 (active)"},
      {"measurement": "normalized growth", "setting": "locus YJL166W, strain qcr8, stronger effect = lower value", "result": "0.896 (active)"},
      {"measurement": "normalized growth", "setting": "locus YJL168C, strain set2, stronger effect = lower value", "result": "0.976 (inactive)"},
      {"measurement": "normalized growth", "setting": "locus YJL187C, strain SWE1 (second series), stronger effect = lower value", "result": "0.959 (inactive)"},
      {"measurement": "normalized growth", "setting": "locus YJL187C, strain SWE1, stronger effect = lower value", "result": "0.968 (inactive)"},
      {"measurement": "normalized growth", "setting": "locus YJR043C, strain POL32, stronger effect = lower value", "result": "0.972 (inactive)"}
    ]}
  ]
}
